Results on 25 compounds are retold here after PubChem BioAssay.

Experiment [1] is described as follows: growth inhibition of DIPG glioma cells, dose response, cell-based, SU-DIPG-XIII, MIPE5.0, CellTiter-Glo, qHTS (AID 1347064; cut-off not given, nearly all actives have AC50 up to about 23 µM;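 as to AC50: cells exposed to compound for 48 hours before the viability read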). Conditions: SU-DIPG-XIII viability, CellTiter-Glo ATP luminescence.
Experiment [2] is described as follows: protection against mutant huntingtin cytotoxicity, PC12 cells, LDH release (AID 1610). The conditions noted are these: PC12 mutant huntingtin toxicity, final LDH at 4 uM, stronger effect = lower value.
Experiment [3] in a line: inhibitors of Cryptococcus chitosan production, flow cytometry, Cibacron Brilliant Red staining (AID 1347148; call rule not given here;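 also: compound exposure lasted three days at 37 degrees C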). Conditions: Cryptococcus neoformans chitosan, stronger effect = lower value; at 10 µM unless noted.
Experiment [4] is described as follows: modifiers of HSF1 nuclear foci, imaging, Selleck Cancer Library (AID 1347162; in the data active = plate-normalised HSF1 focus index below about 0.46). The conditions noted are these: human cells, at 10 µM; SSMD: measured here: HSF1 foci SSMD mean; cell count: measured here: cell number; plate-normalised HSF1 focus index: stronger effect = lower value.
The nature of experiment [5]: protection of motor neurons from glutamate death, cell-based, TUNEL DNA degradation staining, MNGlu (AID 1594; call rule not given here). The conditions noted are these: glutamate-induced death, at 1 µM, stronger effect = higher value.
Experiment [6] is described as follows: viability loss in pontine glioma line – cell-based, SU-DIPG-XXV, MIPE5.0, CellTiter-Glo, qHTS, dose response (AID 1347065; cut-off not given, nearly all actives have AC50 up to about 26 µM;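 also: cells exposed to compound for 48 hours before ATP readout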). The conditions noted are these: CellTiter-Glo ATP luminescence.
The target in experiment [7] is Calcium-dependent protein kinase 1 (Plasmodium falciparum (isolate 3D7)) (UniProt P62344). The experiment in a line: PfCDPK1 kinase inhibitors, biochemical, TCAMS library (AID 1159585; cut-off not given, nearly all actives have IC50 up to about 0.98 µM;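 also: inhibitors leave more ATP so luminescence rises with inhibition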). Conditions: recombinant PfCDPK1, Kinase-Glo ATP depletion luminescence.
Chain of Calcium-dependent protein kinase 1 (Plasmodium falciparum (isolate 3D7)) (P62344 whole entry, looked up): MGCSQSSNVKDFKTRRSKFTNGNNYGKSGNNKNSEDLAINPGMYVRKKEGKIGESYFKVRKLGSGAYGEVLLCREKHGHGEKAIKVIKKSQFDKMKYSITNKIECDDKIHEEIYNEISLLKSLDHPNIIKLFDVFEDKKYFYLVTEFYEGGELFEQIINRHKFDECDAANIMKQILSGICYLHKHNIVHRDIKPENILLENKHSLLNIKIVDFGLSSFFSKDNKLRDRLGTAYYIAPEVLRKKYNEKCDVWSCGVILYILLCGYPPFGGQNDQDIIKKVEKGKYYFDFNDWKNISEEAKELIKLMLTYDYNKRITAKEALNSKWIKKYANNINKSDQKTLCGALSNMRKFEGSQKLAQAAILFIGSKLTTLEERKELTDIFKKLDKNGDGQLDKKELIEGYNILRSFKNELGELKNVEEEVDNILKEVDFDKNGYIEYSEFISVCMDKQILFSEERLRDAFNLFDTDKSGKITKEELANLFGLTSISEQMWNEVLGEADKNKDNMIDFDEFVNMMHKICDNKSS
Experiment [8] has as its target Plasmodium falciparum protein kinase 6 (PK6, PF3D7_1337100) (UniProt Q8IDW1). The experiment in a line: PfPK6 kinase inhibitors, biochemical, TCAMS library (AID 1159586; call rule not given here). Conditions: recombinant PfPK6, Kinase-Glo ATP depletion luminescence.
Experiment [9] deals with Protein kinase 7 (PK7), Plasmodium falciparum 3D7 (PF3D7_0213400) (UniProt Q7YTF7). The experiment in a line: inhibition of Plasmodium PK7 catalytic activity – biochemical, TCAMS antimalarial set, Kinase-Glo luminescence (AID 1159587; call rule not given here). The conditions noted are these: recombinant PfPK7, Kinase-Glo ATP depletion luminescence.
Chain of Protein kinase 7 (PK7), Plasmodium falciparum 3D7 (PF3D7_0213400) (Q7YTF7 1-343): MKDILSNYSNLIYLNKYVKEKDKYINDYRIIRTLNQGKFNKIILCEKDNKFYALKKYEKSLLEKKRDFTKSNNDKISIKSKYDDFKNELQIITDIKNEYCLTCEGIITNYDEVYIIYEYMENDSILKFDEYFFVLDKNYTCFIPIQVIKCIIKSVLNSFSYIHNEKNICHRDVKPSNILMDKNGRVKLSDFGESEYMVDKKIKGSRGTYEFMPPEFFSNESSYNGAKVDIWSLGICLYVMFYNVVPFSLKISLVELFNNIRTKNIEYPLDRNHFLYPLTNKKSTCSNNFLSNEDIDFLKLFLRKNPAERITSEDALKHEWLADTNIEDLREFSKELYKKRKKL
The nature of experiment [10]: LFS_MB_1R medulloblastoma cell growth inhibition, synergistic combos for chromothripsis tumors, cisplatin or BGB combos (AID 1671452).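 Also: cells exposed for 96 hours before readout.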 The conditions noted are these: LFS_MB_1R medulloblastoma cells, stronger effect = higher value.
Experiment [11] can be described thus: CRL2098 osteosarcoma cell growth inhibition, synergistic combos for chromothripsis tumors, BGB or cisplatin IC20 combos (AID 1671454).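 Also: cells exposed for 96 h before readout; 0% = vehicle DMSO and 100% = killing by high DMSO.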 The conditions noted are these: CRL2098 osteosarcoma cells, drug combinations, stronger effect = higher value.
Experiment [12] can be described thus: HD-MB03 medulloblastoma cell growth inhibition, synergistic combos for chromothripsis tumors, BGB or cisplatin IC20 combos (AID 1671455; in the data active = inhibition above about 83%;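 also: 0% = vehicle DMSO and 100% = high DMSO as cytotoxic control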). The conditions noted are these: HD-MB03 medulloblastoma cells, stronger effect = higher value.
Experiment [13] is described as follows: UWB1.289 ovarian carcinoma cell growth inhibition, synergistic combos for chromothripsis tumors, BGB or cisplatin combos (AID 1671456).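 Also: cells exposed to compound for four days; 0% = vehicle DMSO and 100% = killing by high DMSO.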 The conditions noted are these: UWB1.289 ovarian carcinoma cells, stronger effect = higher value.
A short description of experiment [14]: LFS_MB_2R medulloblastoma cell growth inhibition, synergistic combos for chromothripsis tumors, cisplatin combos (AID 1671457).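 Also: cells exposed to compound for four days before readout.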 The conditions noted are these: LFS_MB_2R medulloblastoma cells, stronger effect = higher value.
Experiment [15] can be described thus: MDA-MB-436 breast carcinoma cell growth inhibition, synergistic combos for chromothripsis tumors, BGB or cisplatin combos (AID 1671458; call rule not given here;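 also: cells exposed for 96 hours; 0% = vehicle DMSO and 100% = killing by high DMSO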). The conditions noted are these: MDA-MB-436 breast carcinoma growth inhibition, drug combinations, stronger effect = higher value.
Experiment [16] can be described thus: UWB1.289_BRCA1 ovarian cancer growth, cell-based, BGB or cisplatin combinations (AID 1671459). The conditions noted are these: UWB1.289 BRCA1 ovarian carcinoma, drug combinations, stronger effect = higher value.
Experiment [17] is described as follows: human astrocyte viability loss, single and combined drugs, cytotoxicity control for chromothriptic childhood tumor combination screen, cell-based, BGB or cisplatin IC20 combos (AID 1671460).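 Also: cells exposed to compounds for 96 hours before viability readout; 0% = vehicle and 100% = killing control.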 Conditions: Human astrocytes, drug combinations, stronger effect = higher value.
Experiment [18] in a line: growth inhibition of BT084 medulloblastoma cells, cell-based, ICGC_MB145, cisplatin and BGB IC40 combos (AID 1671461).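 Also: cells exposed to drugs for 96 hours; 0% = vehicle DMSO and 100% = high DMSO full killing control.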 Conditions: drug combinations, stronger effect = higher value.
Experiment [19] in a line: growth inhibition of RCMB18 medulloblastoma cells, cell-based, cisplatin and BGB IC40 combos (AID 1671462).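 Also: cells exposed to compound for four days.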 Conditions: stronger effect = higher value.
A short description of experiment [20]: growth inhibition of CRL1545 osteosarcoma cells, cell-based, cisplatin and BGB IC20 combos (AID 1671464).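 Also: cells exposed to compound for 96 hours before readout; 0% = vehicle DMSO and 100% = high DMSO killing control.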 Conditions: stronger effect = higher value.
The mark [21] stands for this setting: measured here: combination with cisplatin, at 0.5 µM.
The mark [22] stands for this setting: measured here: combination with cisplatin, at 5 µM.

Molecules are shown by their SMILES. Several values for one entry are separate records, joined by “and”; a condition that tells them apart may be missing. Identical values can stand only once. Records with an inconclusive call do not appear. For some assays here: Entries with a potency or affinity are not part of this list. Activity calls are given as the source filed them. Rule as the data show it, unless noted: active = inhibition above about 80%; inactive = the rest.

Chain of Plasmodium falciparum protein kinase 6 (PK6, PF3D7_1337100) (Q8IDW1 1-305): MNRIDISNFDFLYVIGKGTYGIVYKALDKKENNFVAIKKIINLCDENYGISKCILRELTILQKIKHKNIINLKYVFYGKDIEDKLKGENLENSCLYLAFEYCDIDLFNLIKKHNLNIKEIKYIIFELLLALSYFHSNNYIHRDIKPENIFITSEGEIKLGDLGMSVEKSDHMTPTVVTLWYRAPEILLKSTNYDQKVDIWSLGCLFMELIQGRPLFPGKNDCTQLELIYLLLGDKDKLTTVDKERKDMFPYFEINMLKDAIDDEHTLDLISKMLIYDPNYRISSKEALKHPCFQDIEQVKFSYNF

Turning to `CN1C(=O)CCS(=O)(=O)C1c1ccc(Cl)cc1` (configuration not stated), the outcome in [1] was inactive.

As for `O=c1[nH]c2ccccc2n1C1CCN(CCCC(c2ccc(F)cc2)c2ccc(F)cc2)CC1`, the normalised LDH release in experiment [2] was determined as 0.918. Moreover, the fold fluorescence in [3] was 5.15 [at 108.3 µM] (inactive).

For the compound `O=c1[nH]c2ccccc2n1CCCN1CCC(n2c(=O)[nH]c3cc(Cl)ccc32)CC1`, the compound was called inactive in experiment [1].

On to `N[C@@H](Cc1ccc(N(CCCl)CCCl)cc1)C(=O)O`, for which, in experiment [1], the concentration at half-maximal activity (AC50) was 18600 nM (active). Further, in experiment [4], the SSMD came out at 1.42, the cell count was 7340 and the plate-normalised HSF1 focus index is 1.09 (inactive).

On to `CC(CCc1ccccc1)NC(C)C(O)c1ccc(O)cc1` (configuration not stated), for which, in experiment [5], the protection was 40% (active).

As to `CN(C)[C@@H]1C(=O)C(C(N)=O)=C(O)[C@@]2(O)C(=O)C3=C(O)c4c(O)cccc4[C@@](C)(O)[C@H]3C[C@@H]12`, in experiment [6], the call was inactive.

In experiment [2], `C[C@@H]1C[C@@H]([C@H](O)CC2CC(=O)NC(=O)C2)C(=O)[C@@H](C)C1` had a normalised LDH release of 0.469. Also, the result in experiment [7], in experiment [8] and in experiment [9] was inactive. The AC50 in [6] was 372 nM (active). Moreover, in [3], the fold fluorescence is 9.32 [at 177.7 µM] (inactive).

Turning to `CCC1(c2ccc(N)cc2)CCC(=O)NC1=O` (configuration not stated), in experiment [6], the result was inactive. For the same compound, in [4], the SSMD worked out at 1.46, the cell count is 7280 and the plate-normalised HSF1 focus index was 1.05 (inactive).

As for `C=C(C)[C@H]1Cc2c(ccc3c2O[C@@H]2COc4cc(OC)c(OC)cc4[C@@H]2C3=O)O1`, the AC50 in [1] is 8330 nM (active); in [6], 1180 nM (active).

With `C[C@@H]1CC[C@H]2[C@@H](C)C(=O)O[C@@H]3O[C@@]4(C)CC[C@@H]1[C@]32OO4`, in experiment [6], the compound was classed as inactive.

Consider `CC[n+]1c(-c2ccccc2)c2cc(N)ccc2c2ccc(N)cc21`, for which the normalised LDH release in [2] is 0.673.

Take `N[C@@H]1C[C@H]1c1ccccc1`: the call in experiment [1] and in experiment [6] was inactive.

Take `C[C@@H]1O[C@@H](O[C@H]2C[C@@H](O)[C@]3(CO)[C@H]4[C@H](O)C[C@]5(C)[C@@H](C6=CC(=O)OC6)CC[C@]5(O)[C@@H]4CC[C@]3(O)C2)[C@H](O)[C@H](O)[C@H]1O`: the AC50 in experiment [6] was 93.4 nM (active). Besides, the fold fluorescence in experiment [3] is 4.64 [at 85.5 µM] (inactive).

On to `Oc1cccc2cccnc12`, for which the normalised LDH release in [2] came to 1.

With `CNCC(O)c1ccc(O)cc1` (configuration not stated), the outcome in [1] and in experiment [6] was inactive.

For `C#CCN(C)[C@H](C)Cc1ccccc1`, the call in [1] and in experiment [6] was inactive.

Turning to `NN=C(N)N`, the result in [1] and in [6] was inactive.

In the case of `O=P1(NCCCl)OCCCN1CCCl` (configuration not stated), the call in experiment [1] and in experiment [6] was inactive. Besides, the inhibition was -28.1% (inactive) and -35.8% (inactive) in experiment [10] (at 0.5 µM); 3.69% and -53.3% in [10] (measured here: combination with BGB IC40, at 0.05 µM); -0.682% and -78.4% in [10] (setting [21]); -35.6% and -67.8% in [10] (setting [22]); -54.7% (inactive) and -66.2% (inactive) in experiment [11] (at 0.5 µM); -36.5% and -70.3% in [11] (measured here: combination with BGB at IC20, at 0.5 µM). The inhibition is -76.6% and -81.7% in experiment [11] (measured here: combination with cisplatin at IC20, at 0.5 µM); -1.59% (inactive) and -13.1% (inactive) in [12] (at 0.5 µM); -0.444% and -33.2% in experiment [12] (measured here: combo with BGB at IC20, at 0.5 µM); -1.58% and -14.4% in experiment [12] (measured here: combo with cisplatin at IC20, at 0.5 µM); -7.68% (inactive) and -24.2% (inactive) in [13] (at 0.5 µM); -37.9% and -17.6% in experiment [13] (measured here: inhibition with BGB combination, at 0.05 µM). For the same compound, the inhibition is -13.2% and -26.4% in [13] (measured here: inhibition with cisplatin combination, at 0.05 µM); -24.9% (inactive) and -21% (inactive) in experiment [14] (at 0.5 µM); -18.4% and -33% in [14] (setting [21]); -20.4% and -22.6% in [14] (setting [22]); -32.5% (inactive) and -17.3% (inactive) in [15] (at 0.5 µM); -44.8% and -19% in [15] (measured here: BGB combination, at 0.5 µM). Besides, the inhibition in [15] (measured here: BGB combination, at 5 µM) was -38% and -30.9%; in experiment [15] (measured here: cisplatin combination, at 0.5 µM), -35.4% and -19.9%; in experiment [15] (measured here: cisplatin combination, at 5 µM), -21.1% and -24.7%; in [16] (BGB combination, concentration series, at 5 µM), -15.7% and -7.29%; in experiment [16] (at 0.5 µM), -18.2% (inactive) and -23.7% (inactive); in [16] (cisplatin combination, concentration series, at 5 µM), -10.3% and -29.5%. In addition, the inhibition in experiment [17] (at 0.5 µM) was -8.49% (inactive) and 1.06% (inactive); in experiment [17] (measured here: combo with BGB IC20, at 0.5 µM), -4.33% and 4.18%; in experiment [17] (measured here: combo with cisplatin IC20, at 0.5 µM) it was -7.61% and -5.83%; in [18] (at 0.5 µM), -13.2% (inactive) and -8.24% (inactive); in experiment [18] (cisplatin combination, at 0.5 µM), -6.37% and -25.6%; in experiment [18] (cisplatin combination, at 5 µM) it was -50% and -9.28%. In addition, the inhibition in experiment [18] (measured here: BGB IC40 combination 0.05 uM, at 0.05 µM) was 1.93% and -27.2%; in experiment [18] (single agent, at 5 µM), -32% and -16.6%; in experiment [19] (at 0.5 µM) it was -14.3% (inactive) and -7.44% (inactive); in experiment [19] (cisplatin combo, at 5 µM) it was -2.4% and -9.06%; in [19] (measured here: BGB IC40 combination, at 0.05 µM), -18.8% and -23%; in experiment [19] (setting [21]), -12.5% and 2.1%. Moreover, the inhibition was -33% and -28.9% in [19] (single agent, at 5 µM); -45.1% (inactive) and -50.6% (inactive) in experiment [20] (at 0.5 µM); -3.77% and -48% in [20] (measured here: with BGB IC20 combination, at 0.5 µM); -65.8% and -54.4% in [20] (measured here: with cisplatin IC20 combination, at 0.5 µM); -16.2% and -50% in experiment [20] (single agent, at 0.05 µM); 2.18% and -61% in [20] (single agent, at 5 µM).

For the compound `C=C1C[C@@H]2[C@H](CC[C@]3(C)C(=O)CC[C@@H]23)[C@@]2(C)C=CC(=O)C=C12`, the compound was classed as inactive in [1]. Moreover, the compound was classed as inactive in experiment [6]. In experiment [4], the SSMD stood at 1.72, the cell count came out at 6870 and the plate-normalised HSF1 focus index is 1.09 (inactive).

Turning to `CC(C)c1cccc(C(C)C)c1O`, the compound was classed as inactive in [1] and in [6].

As for `COc1ccc(C(=O)N2CCCC2=O)cc1`, in experiment [6], the compound was classed as inactive.

For the compound `CC1(C)C(C=C(Cl)Cl)C1C(=O)OC(C#N)c1cccc(Oc2ccccc2)c1` (configuration not stated), the fold fluorescence in [3] is 4.81 [at 120.1 µM] (inactive).

Consider `Nc1ccncc1`, for which the fold fluorescence in [3] is 3.69 [at 531.3 µM] (inactive).

Turning to `N#Cc1nn(-c2c(Cl)cc(C(F)(F)F)cc2Cl)c(N)c1S(=O)C(F)(F)F` (configuration not stated), the fold fluorescence in experiment [3] was 4.35 [at 114.4 µM] (inactive).

For the compound `CN1C(=O)COc2c(C(=O)NC3CN4CCC3CC4)cc(Cl)cc21` (configuration not stated), the compound was called inactive in experiment [1] and in experiment [6].
